High-throughput results (PubChem BioAssay)
CYP2C9 inhib: human CYP2C9 inhibition. CYP2C9 Supersomes, luciferin-H conversion, luminescence. inhibition, % at 5 µM. 20% of 96,000 active. P11712. AID 777;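 active = blocking of liver enzyme CYP2C9 beyond about 50% at 5 µM, limit read from the data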
CYP2C19 inh: human CYP2C19 inhibition | CYP2C19 Supersomes, luciferin-H EGE luminescence, 30 min | P33261 | AID 778 | inhibition, % at 5 µM | 21% of 96,000 active;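 active = CYP2C19 inhibition above a set limit at 5 µM in the primary screen, cut at about 50% in these data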
CYP2C9 activ: activators of human CYP2C9. P11712. recombinant CYP2C9, luciferin-H conversion, luminescence; active compounds read high; factor 1 = untreated enzyme, 0 = blocked. activation factor at 5 µM. 1.4% of 96,000 active. AID 1024;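 active = activation factor of 2 or more for CYP2C9 at a 5 µM dose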
PLAP act: activators of human placental alkaline phosphatase; P05187; purified PLAP enzyme, luminescent substrate read-out; active compounds read high; activation fold at 20 µM; 1.2% of 96,000 active; in the data active = activation fold above about 2
Target sequence (P05187 whole entry, looked up): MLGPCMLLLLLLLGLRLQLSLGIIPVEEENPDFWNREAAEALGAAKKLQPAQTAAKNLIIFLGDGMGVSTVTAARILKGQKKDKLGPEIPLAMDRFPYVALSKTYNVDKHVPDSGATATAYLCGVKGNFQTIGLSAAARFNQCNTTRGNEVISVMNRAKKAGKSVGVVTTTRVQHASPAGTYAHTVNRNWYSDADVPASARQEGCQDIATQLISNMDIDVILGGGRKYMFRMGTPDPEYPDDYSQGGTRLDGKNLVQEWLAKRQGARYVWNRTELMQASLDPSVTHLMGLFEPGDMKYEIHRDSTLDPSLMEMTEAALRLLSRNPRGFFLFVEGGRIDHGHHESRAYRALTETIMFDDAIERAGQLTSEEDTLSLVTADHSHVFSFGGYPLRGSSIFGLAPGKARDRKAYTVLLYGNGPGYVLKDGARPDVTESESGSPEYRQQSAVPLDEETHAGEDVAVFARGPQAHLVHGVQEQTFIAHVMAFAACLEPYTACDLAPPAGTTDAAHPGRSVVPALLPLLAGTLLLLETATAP
CYP2C19 activ: cytochrome P450 2C19 (human) activation; activation factor at 5 µM; recombinant CYP2C19, luciferin-H EGE luminescence; active compounds read high; 0 = fully inhibited enzyme, 1 = untreated enzyme; P33261; AID 1025; 96,000 tested, under 10 active;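 active = activation factor of at least 2 at 5 µM in the primary screen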
Of the large screens only hits and unclear results are named; the others gave an inactive call. Only some compounds are listed: those with a hit (about 31% of all), similar ones and a draw of the others.

O=C(O)C1C2C=CC(C3CC23)C1C(=O)N1CCc2ccccc21 (configuration not stated)	none
CCOC(=O)c1ccccc1NC(=O)CN(c1ccccc1)S(=O)(=O)N(C)C	CYP2C9 inhib 93.9, CYP2C19 inh 86.0
COc1ccc(C(=O)N(CC2CCCO2)C(C(=O)NC2CCCC2)c2ccc(C)cc2)cc1OC (configuration not stated)	none
FC(F)(F)c1cccc(N2CCN(Cc3cccnc3)CC2)c1	CYP2C9 inhib 81, CYP2C19 inh 96
CCOC(=O)C1=C(C)NC2=C(C(=O)CCC2)C1c1cc(OC)ccc1OC (configuration not stated)	CYP2C9 inhib 88.4, CYP2C19 inh 79.2
C/C(=N\NC(=O)CSCc1cccc(Br)c1)c1ccc([N+](=O)[O-])cc1	none
Cc1cc(Cl)c(S(N)(=O)=O)cc1OCC(N)=O	none
COc1ccc(NC(=O)C2CC(c3ccc(OC)c(OC)c3)=NO2)cc1OC (configuration not stated)	none
O=S(=O)(c1cnc[nH]1)N1CCN(c2ccc(Cl)cc2)CC1	CYP2C9 inhib 80.6, CYP2C19 inh 96.3
Cc1cccc(N2CCN(C(=O)c3cc4ccccc4oc3=O)CC2)c1C	none
CC(C)N1CC(C(=O)Nc2nc3ccccc3s2)CC1=O (configuration not stated)	none
CCOC(=O)C1CCN(C(=O)c2ccc(OCC)c(OCC)c2)CC1	none
Cc1cc(C)c(NC(=O)C(C)c2cccc(C(=O)c3ccccc3)c2)c(C)c1 (configuration not stated)	CYP2C9 inhib 73.0, CYP2C19 inh 72.4
COCC(=O)N/N=C/c1ccc(Sc2nc3ccccc3s2)o1	none
Cc1sc2c(c1C)c(=O)nc1n2Cc2ccccc2-1	none
Cc1ccnc(NC(=O)CCCOc2cc(=O)n(C)c3ccccc23)c1	none
COC(=O)CSc1nnc(-c2cccnc2)n1-c1cccc(OC)c1	none
Cc1ccc(Oc2ccc(NC(=O)c3ccco3)cc2)cc1	CYP2C9 inhib 59, CYP2C19 inh 56
CCCc1cc(C(=O)Nc2sc(C)c(C)c2C(=O)OCC)no1	none
CCc1ccccc1NC(=O)Cn1nnc(-c2cccnc2)n1	CYP2C19 inh 96.2
O=c1c2ccccc2nnn1CSc1nnc2ccccn12	none
CCOC(=O)N1CCN(C(=O)CCn2nc(-c3ccccc3)ccc2=O)CC1	none
COc1cccc(SCc2noc(C(=O)NC(C)C)c2C(=O)O)c1	CYP2C9 inhib 61
O=C(OCC(=O)N1N=C(c2ccc(Cl)cc2)CC1c1ccco1)c1ccccc1O (configuration not stated)	CYP2C9 inhib 87.8
CCOC(=O)C(CC)(CC)/C(C)=N/NC(=O)CC#N	CYP2C19 inh 71.9
C=CCN(CC=C)S(=O)(=O)c1ccc(NC(=S)NC(=O)c2ccco2)cc1	none
CCCS(=O)(=O)c1c(S(=O)(=O)CCC)c2ccccn2c1C(=O)OC	CYP2C9 inhib 52
COc1ccc(C(=O)O)cc1Nc1cc(C)nc2ncnn12	none
CCCCN(CC)CCNc1c(NC2CCN(C(=O)OCC)CC2)c(=O)c1=O	CYP2C9 inhib 66
CCOC(=O)Cc1csc(NC(=O)CN2C(=O)c3ccccc3S2(=O)=O)n1	PLAP act 2.3
Brc1ccc2c(c1)OCCOCCOc1cc(Br)ccc1OCCOCCOCCO2	CYP2C9 inhib 85, CYP2C19 inh 88
CC(c1nnc(SCC(=O)Nc2ccc3[nH]c(=O)[nH]c3c2)n1Cc1ccccc1)N(C)C (configuration not stated)	none
CCSc1nc2c(c(=O)n1CC)SC(C)C2 (configuration not stated)	none
CCOC(=O)COc1c(OC)cc(Cl)cc1C1Nc2ccccc2C(=O)N1c1ccc(F)cc1 (configuration not stated)	CYP2C9 inhib 90, CYP2C19 inh 67
CCCOc1ccc(/C=C/C(=O)Nc2ccc([N+](=O)[O-])cc2)cc1	CYP2C9 inhib 58.6
COc1ccccc1NC(=O)CN(c1ccc(C23CC4CC(CC(C4)C2)C3)cc1)S(C)(=O)=O	CYP2C9 inhib 64
CN1C2=NCCN2C(=O)c2ccccc21	none
COc1ccc(CCNC(=S)Nc2cccc(C)c2)cc1	CYP2C19 inh 65
CCN(CCNC(=O)c1ccc2nc(-c3ccccc3NC(C)=O)c(=O)[nH]c2c1)c1ccccc1	none
Brc1ccccc1-c1nnc(CSc2nncn2-c2ccccc2)o1	CYP2C19 inh 68, CYP2C9 activ 2.4
O=C(NCCSc1ccc(Cl)cc1)c1ccco1	CYP2C9 inhib 50.8, CYP2C19 inh 83.7
CCCCCCOC(=O)C1=C(C)NC(=O)NC1c1ccc(O)cc1 (configuration not stated)	CYP2C9 inhib 80.6, CYP2C19 inh 70.3
CC(=O)c1cccc(NC(=O)N2CCC(c3nnc(SCC(N)=O)n3C)CC2)c1	none
COc1ccc(C(=O)NCCn2ccc3ccccc32)cc1	CYP2C19 inh 78
CCN(CC)C(=O)C(Cc1ccccc1)N1C(=O)c2ccccc2C1=O (configuration not stated)	CYP2C9 inhib 53, CYP2C19 inh 67 (no result: PLAP act)
CCOc1ccc2[nH]c(=O)c(CN(Cc3ccc(C)cc3)C(=O)N3CCCC3)cc2c1	none
O=C(NCc1cccs1)c1cc2ccccc2o1	CYP2C19 inh 56.3
NS(=O)(=O)c1ccc(NC(=S)NCc2ccc(Cl)cc2)cc1	none
O=C(Nc1cccc(Cl)c1N1CCCC1)c1cc2ccccc2o1	CYP2C9 inhib 63.9
CCSc1nnc(-c2ccncc2)o1	none (no result: CYP2C9 inhib, CYP2C19 inh, CYP2C9 activ, CYP2C19 activ)
Cn1c(=O)cc(SCC(=O)Nc2ccccn2)c2ccccc21	CYP2C9 activ 2.5
O=C(Nc1ccccc1C(=O)OCC(=O)N1CCc2ccccc2C1)c1ccco1	CYP2C9 inhib 87, CYP2C19 inh 65
CN(c1ccc(OCC(=O)NC2CCCC2)cc1)S(=O)(=O)c1cccs1	CYP2C9 inhib 71.9
CCOC(=O)CC(=O)Nc1nnc(C(C)C)s1	none
CC(C)CCN(C)C1CCN(C(=O)Nc2c(F)cccc2F)CC1	none
Nc1nc2sc3c(c2c(=O)s1)CCCC3	CYP2C9 inhib 80
O=C1CCCC2=C1C(c1ccccc1)C1=C(CCCC1=O)O2	none
O=C(O)CSc1ccccn1	none
CCOC(=O)c1c(C)[nH]c(C)c1C(=O)COc1ccc(NC(=O)c2ccco2)cc1	CYP2C9 inhib 93, CYP2C19 inh 88
O=C(NCCN1CCOCC1)c1cc2sccc2n1Cc1ccc(Cl)cc1	CYP2C9 inhib 68.7, CYP2C19 inh 69.8
c1ccc(-c2ncnc3nc4n(c23)CCC4)cc1	none
CCN(CC)CCN1C(=O)c2ccccc2NC1c1cc(OC)c(OC)c(OC)c1 (configuration not stated)	none
CCC1CCCCN1CCNC(=O)CNS(=O)(=O)c1ccc2nc(C)sc2c1 (configuration not stated)	none
